Data published in ChEMBL document CHEMBL3988442, “University of Dundee, Small-Polar-MMV Screening Library” (2021).
About 13,000 (27%) of roughly 48,000 compounds showed an effect of 50% or more. The list shows a part of the results.

system: Wolbachia pipientis; test: Anti-Wolbachia Cell-Based Screen; assay type: functional; design: scale not given: in the data most compounds retested in dose-response had high values; conditions: 5 µM

Row | Structure (SMILES) | Percent Effect [%]
1 | CCCN(C(=O)c1cccnc1)c1nc2c(s1)CCc1c-2cnn1C | 53.11
2 | CN(CC1COc2ccccc2O1)C(=O)C1=NN(C)C(=O)CC1 (stereo not given) | -4.029
3 | CC(=O)Nc1cccc(C(C)NCC2CCS(=O)(=O)CC2)c1 (stereo not given) | 10.2
4 | CCn1cc2c(n1)CN(C(=O)c1ccncc1)CC2COCC1CC1.O=C(O)C(F)(F)F (stereo not given) | 20.52
5 | Cc1ncccc1CNc1ccc(OCCO)nc1 | -18.76
6 | O=C(NCc1ccco1)[C@H]1CC[C@@H]2[C@@H](CCN2Cc2cccnc2)O1.O=C(O)C(F)(F)F.O=C(O)C(F)(F)F | -10.47
7 | CN1CCN(Cc2noc(-c3cc(-c4ccc(F)cc4)n[nH]3)n2)CC1 | -13.75
8 | CS(=O)(=O)N1CCN(C(=O)c2cccc(Cl)c2)CC2(CNC(=O)C2)C1 (stereo not given) | 2.79
9 | O=C(O)C(F)(F)F.O=C(c1ccncc1)N1C[C@@H]2CCN(c3cccnc3)C[C@@H]2C1 | -5.49
10 | CC1COCCN1Cc1noc(C(C)(C)C)n1 (stereo not given) | 91.93
11 | CCN(C)CC(=O)N1CCC(c2cc(N3CCOCC3)nc(C)n2)CC1 | 25.94
12 | Cl.NCC1CCCCN1C(=O)Cc1ccc(F)c(F)c1 (stereo not given) | -20.4
13 | CN1CC2(CCN(Cc3cccnc3)CC2)c2cccc(F)c21.Cl | 16.02
14 | CN(C)C[C@@H]1CN(C(=O)c2cc(S(N)(=O)=O)ccc2F)C[C@@H]1CO | 8.109
15 | Cc1nc(NCc2noc(C3CCCO3)n2)c2ccsc2n1 (stereo not given) | 190.8
16 | O=C(c1cccc(-n2cccn2)c1)N1CCCOC(CN2CCCC2)C1 (stereo not given) | 2.221
17 | CC(C)(O)c1cn(C2CCN(C(=O)CCC3CCCC3)CC2)nn1 | 7.362
18 | O=C(N[C@@H]1CN(Cc2cccs2)[C@@H]2CCCO[C@@H]21)C1CC1 | -17.92
19 | CC1(C)[C@H](Cc2cc(CO)on2)C[C@@H]1N(CC1CC1)CC1CC1 | 3.295
20 | Cc1ncsc1C(=O)NCCCN1CCCCCC1=O | 91.19
21 | O=C(c1cnccn1)N1CCc2c(COCC3CC3)cncc2C1 | -0.9982
22 | CN1CC(=O)N(C2CCNCC2)Cc2c(NC3CCC3)ncnc21 | 106.1

Row | Structure (SMILES) | Percent Effect [%]
23 | CNS(=O)(=O)c1ccc(CN2CCCN(Cc3ccncc3)CC2)cc1 | 21.96
24 | Cc1cnc2n(c1=O)C(CC(=O)NCc1cccs1)CS2 (stereo not given) | 81.1
25 | CC(C)S(=O)(=O)NC(=O)CC(c1ccccc1)C(F)(F)F (stereo not given) | 0.6807
26 | Cl.c1cnc2c(c1)cc([C@H]1CCCO1)n2CCN1CCCCC1 | -14.33
27 | Cc1cc(C(=O)N2CCCC3(C=Cc4ccccc4O3)CC2)cc(=O)[nH]1 (stereo not given) | 7.842
28 | Cc1cnc(C(=O)N2CCN(Cc3csc(C)n3)CC2)cn1 | 75.58
29 | CC(=O)N(C)CCc1nc(-c2cc(C(N)=O)co2)cs1 | -0.5467
30 | COc1ccc2c(c1)OCC(Cc1cnc(N)c(C)c1)C2 (stereo not given) | 16.7
31 | CC(=O)N(Cc1ncc(C(C)C)o1)C1CCN(CCn2cccn2)C1 (stereo not given) | 8.925
32 | CNC(=O)CCN1CCCCCC1c1ccc(C)o1 (stereo not given) | -114
33 | COCCNC(=O)c1ccc2c(=O)n3c(nc2c1)CCN(C)CC3 | 94.74
34 | CN1CCN(c2cc(CNC(=O)c3ccc(=O)[nH]n3)ccn2)CC1 | 7.081
35 | Cc1nc(CNC(=O)CCCc2cccs2)no1 | -18.16
36 | CC(C)(C)c1noc(CCC(=O)N(CC2CCOC2)C2CC2)n1 (stereo not given) | 7.667
37 | CN1CCC(N(C)C[C@H]2CC[C@@H](Cc3ccc4occc4c3)O2)CC1 | -18.26
38 | CCc1cnc(CNC(=O)NCCc2ccc(O)cc2)s1 | 101.6
39 | O=C(Nc1ccccc1)N1CCC2(CC(=O)N(c3ccsc3)C2)C1 (stereo not given) | 106
40 | Cc1ccc(-c2ncc(CN3CCN(S(N)(=O)=O)CC3)s2)o1 | 2.671
41 | CC1c2ncc(COc3cccnc3)n2CCN1C(=O)C1=CCCC1.O=C(O)C(F)(F)F (stereo not given) | 6.564
42 | CCC1CN(CC(=O)NCc2ccco2)CCO1 (stereo not given) | -17.78
43 | CCn1nc(C)cc1C(=O)N1C[C@@H]2C[C@@H](c3nnc(C)[nH]3)O[C@@H]2C1 | 102
44 | CC(C)(O)CCc1cccc(C(=O)NCCC2=CSC3=NCCCN23)c1 | 99.07

Row | Structure (SMILES) | Percent Effect [%]
45 | COc1ccccc1C(=O)Nc1ccc([C@@H](O)[C@H]2COCC(=O)N2)cc1 | -5.781
46 | CCNC(=O)NC1CCCN(c2ccc(C)cc2)C1=O (stereo not given) | -8.82
47 | CC(=O)NCC(=O)N1Cc2nccn2CC(COc2cccnc2)C1.O=C(O)C(F)(F)F (stereo not given) | 111.9
48 | CCc1n[nH]c(C2CN(CCc3cccs3)CCO2)n1 (stereo not given) | 2.973
49 | c1ccc2nc(NCC3(N4CCOCC4)CCSC3)cnc2c1 (stereo not given) | -14.05
50 | Cc1nn(C)c(N(C)C)c1CNCc1ccccc1CN(C)C | 13.98
51 | Cc1nnc2n1CCN(C(=O)c1cc(Cl)c(Cl)n1C)C2 | -5.044
52 | O=C(CO)N1CC2(CCN(c3ccccc3)C2)C1 | -2.652
53 | Cc1ccc(C)c(OC(C)C(=O)NCCNc2cccnc2)c1 (stereo not given) | 16.95
54 | CCOc1ccc2[nH]c(=O)c(CN(C)CCc3cn[nH]c3)cc2c1 | -1.744
55 | CC(=O)N1N=C(c2ccccc2)OC1C(=O)NCCc1cccc(Cl)c1 (stereo not given) | 1.222
56 | CC(C)(C)SCCNC(=O)[C@@]12CNC[C@@H]1CN(S(C)(=O)=O)C2 | 5.951
57 | N#Cc1cc2n(n1)CCN(C(=O)CCc1c[nH]c3ccccc13)C2 | -21.25
58 | CC(=O)N1CCC(C)(c2cc(C(=O)NCC3CC3)nc(C)n2)CC1 | 107.8
59 | Cc1noc(-c2cccnc2N(C)Cc2cc(C)on2)n1 | 2.996
60 | O=C(CC1CCCC1)NCCNCc1cccc2c1OCCO2 | -15.98
61 | CN(C(=O)c1cc(F)ccc1F)[C@@H]1CC[C@@H](O)[C@@H]1O | 103
62 | O=C(N1CCOCC1)N1CCN(c2ccnc3ccsc23)CC1 | 30.34
63 | CC(C)NC(=O)N1Cc2nccn2CC(COc2cccnc2)C1.O=C(O)C(F)(F)F (stereo not given) | 96.94
64 | NC(=O)CC1CCN(C(=O)c2cnc(-c3ccccc3F)s2)CC1 | 1.886
65 | CNC(=O)CNC(=O)CC1C(=O)NCCN1Cc1ccccc1C (stereo not given) | -0.8934
